From PubChem BioAssay
For part of these data: Measured potencies and affinities stand elsewhere. The source made the active and inactive calls.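 How the source made its calls, unless noted: active means earlier screen potentiator hit that boosts the TRPC4 ion channel at some dose, with a dose response; inactive means no potentiation, no dose response, or not a prior hit.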

Legend:
[1] = test system: TRPC4 beta (transient receptor potential cation channel C4), mouse; assay: TRPC4 cation channel opening, retest – cell-based, Fluo4 calcium, HEK293 TRPC4beta/mu-opioid, duplicates, 10 µM, confirmation (AID 2426;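 active means fluorescence ratio normalized to control raised more than 50% in primary screen plus both repeat runs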;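 on activation: percent rise of integrated ratio over buffer wells lacking compound which define 0%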); details: Fluo4 calcium fluorescence, at 10 µM; hits give high values
[2] = test system: transient receptor potential cation channel C4 beta (TRPC4), mouse; assay: TRPC4 cation channel opening, second retest – cell-based, second round, Fluo4, HEK293 TRPC4beta/mu-opioid, 1 µM, confirmation (AID 2461;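 active means primary screen active and over 50% activation in each of two duplicate runs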;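 on activation: 0% = wells without test compound as baseline of integrated fluorescence ratio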); details: Fluo4 calcium fluorescence, at 1 µM; hits give high values
[3] = test system: TRPC4 (transient receptor potential cation channel C4 beta), mouse; assay: potentiation of DAMGO EC20 TRPC4 response – cell-based, second round, Fluo-4, HEK293 TRPC4beta/mu-opioid, 1 µM, confirmation (AID 2554;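 active means primary screen hit whose fluorescence ratio, in both repeats, exceeds the weak agonist control mean by 3 SD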); details: DAMGO EC20, Fluo-4 calcium flux, at 1 µM; hits give high values
[4] = test system: TRPC4 beta (transient receptor potential cation channel C4), mouse; assay: potentiation of DAMGO EC20 TRPC4 response – cell-based, Fluo-4, HEK293 TRPC4beta/mu-opioid, confirmation (AID 2555;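 active means primary screen hit whose calcium fluorescence ratio, in both repeats, exceeds the weak agonist control mean by 3 SD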); details: DAMGO EC20, Fluo-4 calcium flux, at 10 µM; hits give high values
[5] = biological target: Short transient receptor potential channel 4 (Mus musculus) (UniProt Q9QUQ5); assay: blockers of DAMGO-evoked TRPC4 calcium flux – cell-based, Fluo4, HEK293 TRPC4beta/mu-opioid, confirmation (AID 2636;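 active means calcium signal cut by more than 3 SD below the full-agonist control yet still positive, in both repeats and the earlier primary screen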); details: at 10 µM; hits give high values
Short transient receptor potential channel 4 (Mus musculus), sequence (Q9QUQ5 whole entry, looked up): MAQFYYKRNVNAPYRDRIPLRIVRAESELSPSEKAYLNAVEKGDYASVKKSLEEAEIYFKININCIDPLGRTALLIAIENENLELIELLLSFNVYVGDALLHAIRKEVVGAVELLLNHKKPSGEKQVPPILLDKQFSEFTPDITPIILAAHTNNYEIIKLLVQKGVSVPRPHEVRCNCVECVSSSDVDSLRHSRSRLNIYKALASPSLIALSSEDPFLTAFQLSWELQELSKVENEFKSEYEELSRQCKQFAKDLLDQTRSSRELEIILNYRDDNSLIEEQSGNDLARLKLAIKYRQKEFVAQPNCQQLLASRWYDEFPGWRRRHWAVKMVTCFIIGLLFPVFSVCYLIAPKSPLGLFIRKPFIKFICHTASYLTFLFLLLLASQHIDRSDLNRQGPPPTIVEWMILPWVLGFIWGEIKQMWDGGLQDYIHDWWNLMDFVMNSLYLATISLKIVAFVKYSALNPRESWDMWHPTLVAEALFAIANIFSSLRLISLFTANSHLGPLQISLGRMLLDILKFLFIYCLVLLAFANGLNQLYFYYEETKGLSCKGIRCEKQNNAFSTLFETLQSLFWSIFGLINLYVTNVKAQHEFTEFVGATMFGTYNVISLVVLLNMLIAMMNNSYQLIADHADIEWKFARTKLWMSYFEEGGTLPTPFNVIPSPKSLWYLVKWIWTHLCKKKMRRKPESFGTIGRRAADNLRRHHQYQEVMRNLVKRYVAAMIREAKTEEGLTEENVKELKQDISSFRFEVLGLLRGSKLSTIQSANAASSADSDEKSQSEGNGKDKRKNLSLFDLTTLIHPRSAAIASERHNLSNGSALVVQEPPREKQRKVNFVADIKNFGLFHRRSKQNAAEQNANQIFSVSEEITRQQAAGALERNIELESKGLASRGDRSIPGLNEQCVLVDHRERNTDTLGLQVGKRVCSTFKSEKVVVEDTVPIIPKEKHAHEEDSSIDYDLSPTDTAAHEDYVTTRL

[6] = biological target: Short transient receptor potential channel 4 (Mus musculus) (UniProt Q9QUQ5); assay: blockers of DAMGO-evoked TRPC4 calcium flux – cell-based, second round, Fluo4, HEK293 TRPC4beta/mu-opioid, 1 µM, confirmation (AID 2637;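 active means calcium signal ratio cut to more than 3 SD under the fully stimulated control mean yet still positive, in both repeats and the primary screen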); details: at 1 µM; hits give high values
[7] = biological target: Short transient receptor potential channel 4 (Mus musculus) (UniProt Q9QUQ5); assay: potentiation of DAMGO-evoked TRPC4 calcium signal – cell-based, HEK293 TRPC4/mu-opioid, Fluo-4 calcium, EC20 DAMGO, dose response (AID 434941);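 further: calcium entry triggered by an EC20 dose of DAMGO at the co-expressed mu-opioid receptor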
[8] = biological target: Short transient receptor potential channel 4 (Mus musculus) (UniProt Q9QUQ5); assay: block of DAMGO-driven TRPC4 calcium entry – cell-based, HEK293 TRPC4/mu-opioid, Fluo-4 calcium, dose response (AID 434942;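 active means primary screen inhibitor hit that blocks the TRPC4 channel at some tested dose, yielding a dose curve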)
[9] = biological target: Short transient receptor potential channel 6 (Mus musculus) (UniProt Q61143); assay: TRPC6 blockade by TRPC4 inhibitor hits – cell-based, HEK293, membrane potential dye, duplicate, selectivity assay for TRPC4 inhibitor project, confirmation (AID 434948;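 active means active in primary screen and both duplicates, each dropping signal beyond three positive-control SD with fluorescence still positive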); details: HEK293 TRPC6, membrane potential dye fluorescence, at 10 µM, stimulated with maximal-effect acetylcholine; hits give high values
Short transient receptor potential channel 6 (Mus musculus), sequence (Q61143 whole entry, looked up): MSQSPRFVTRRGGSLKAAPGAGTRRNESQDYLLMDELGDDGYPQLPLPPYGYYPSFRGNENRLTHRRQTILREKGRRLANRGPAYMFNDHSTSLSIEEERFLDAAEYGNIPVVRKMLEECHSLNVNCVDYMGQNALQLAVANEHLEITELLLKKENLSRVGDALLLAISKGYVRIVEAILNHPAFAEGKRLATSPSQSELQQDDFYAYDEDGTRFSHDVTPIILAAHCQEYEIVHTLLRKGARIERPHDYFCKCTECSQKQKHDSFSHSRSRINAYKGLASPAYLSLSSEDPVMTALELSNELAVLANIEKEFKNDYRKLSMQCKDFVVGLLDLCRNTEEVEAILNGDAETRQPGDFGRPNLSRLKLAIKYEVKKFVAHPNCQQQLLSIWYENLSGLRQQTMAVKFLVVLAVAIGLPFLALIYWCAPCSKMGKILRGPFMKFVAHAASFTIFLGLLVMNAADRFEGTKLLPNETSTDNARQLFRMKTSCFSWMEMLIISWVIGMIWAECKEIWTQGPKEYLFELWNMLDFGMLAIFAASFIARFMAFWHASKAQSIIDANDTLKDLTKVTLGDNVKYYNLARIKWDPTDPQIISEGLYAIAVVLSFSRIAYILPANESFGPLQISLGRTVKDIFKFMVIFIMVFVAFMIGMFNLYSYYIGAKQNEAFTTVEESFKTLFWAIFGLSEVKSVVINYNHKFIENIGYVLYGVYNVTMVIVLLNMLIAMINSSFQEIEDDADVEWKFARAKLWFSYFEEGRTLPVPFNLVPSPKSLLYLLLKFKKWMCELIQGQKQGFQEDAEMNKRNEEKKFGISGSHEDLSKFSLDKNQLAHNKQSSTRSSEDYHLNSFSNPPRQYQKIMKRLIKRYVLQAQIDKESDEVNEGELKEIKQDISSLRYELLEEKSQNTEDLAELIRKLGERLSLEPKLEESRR

[10] = biological target: Short transient receptor potential channel 6 (Mus musculus) (UniProt Q61143); assay: TRPC6 opening by TRPC4 activator hits – cell-based, HEK293, membrane potential dye, duplicate, selectivity assay for TRPC4 activator project, confirmation (AID 434950;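 active means membrane potential signal rise above negative control mean plus 3 SD in both duplicates, also active in the earlier TRPC4 screen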;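 on activation: 0% = buffer only wells and 100% = acetylcholine maximal-effect wells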); details: HEK293 TRPC6, membrane potential fluorescence, at 10 µM; activation: hits give high values; outcome: activation
[11] = biological target: Short transient receptor potential channel 6 (Mus musculus) (UniProt Q61143); assay: positive modulators of mouse TRPC6 channel – HEK293 cells, membrane potential dye, duplicate, selectivity assay for TRPC4 potentiator project, confirmation (AID 434952;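 active means compound raising the membrane signal above positive-control mean plus 3 SD in both repeats, and a primary screen hit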); details: HEK293 TRPC6, membrane potential dye fluorescence, at 10 µM, maximal acetylcholine added after compound; hits give high values
[12] = biological target: Short transient receptor potential channel 4 (Mus musculus) (UniProt Q9QUQ5); assay: calcium flux activators in TRPC4/5HT1a cells, counter-screen for TRPC4 activator project, cell-based, second counter screen, HEK293 TRPC4/5HT1a, Fluo-4 (AID 434977;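 active means calcium signal rise above buffer-control mean plus 5 SD in both duplicates, and also a hit in the primary screen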;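 on activation: plate controls were assay buffer for no effect and maximal serotonin response for full effect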); details: Fluo-4 calcium flux, at 10 µM; hits give high values
[13] = serotonin-gated TRPC4 signal block – cell-based, second counter screen, HEK293 TRPC4/5HT1a, Fluo-4, counter-screen for TRPC4 inhibitor project, confirmation (AID 434978;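 active means primary screen active whose calcium signal fell more than 3 SD beyond the full-serotonin control mean in both duplicate plates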;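 further: serotonin given first at submaximal then at maximal dose after compound preincubation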); details: Fluo-4 calcium flux, at 10 µM, serotonin added to trigger calcium flux; hits give high values
[14] = test system: TRPC4 (mouse), co-expressed with 5HT1a in HEK293; assay: enhancement of serotonin-evoked TRPC4 response – cell-based, second counter screen, HEK293 TRPC4/5HT1a, Fluo-4, counter-screen for TRPC4 potentiator project, confirmation (AID 434979;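 active means signal rise over 3 SD above mean of control wells given weak agonist, in both repeats and first screen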); details: Fluo-4 calcium flux, at 10 µM, serotonin added at its EC20 dose; hits give high values
[15] = nonspecific calcium rise without TRPC4 – cell-based, HEK293 mu-opioid receptor line, counter-screen for TRPC4 activator project, confirmation (AID 449723;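 active means hit in primary screen, with calcium signal over 5 SD above buffer well mean in both duplicates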;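 further: counter screen cells carry the mu-opioid receptor alone and lack TRPC4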); details: HEK293 mu-opioid cells, Fluo-4 calcium fluorescence, at 10 µM; hits give high values
[16] = nonspecific potentiation of DAMGO calcium response – cell-based, HEK293 mu-opioid receptor line, counter-screen for TRPC4 allosteric potentiator project, confirmation (AID 449724;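 active means calcium signal rise more than 3 SD above the low-dose agonist control mean, in both duplicate plates and the primary screen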;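 further: HEK293 cells carrying mu-opioid receptor only with no TRPC4 channel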); details: HEK293 mu-opioid receptor cells, Fluo-4 calcium flux, at 10 µM, compound added before EC20 DAMGO stimulus; hits give high values

SMILES	activation [1]	activation [2]	outcome [3]	outcome [4]	outcome [5]	outcome [6]	outcome [7]	outcome [8]	outcome [9]	activation [10]	outcome [11]	outcome [12]	outcome [13]	outcome [14]	outcome [15]	outcome [16]	outcome [10]	activation [12]	outcome [2]	outcome [1]
Cc1cccc(NC(=S)NCC(c2cccnc2)N(C)C)c1 (stereo not given)	87% (active)	115% (active)	inactive	inactive	inactive	inactive	inactive	inactive	inactive	33.5% (active)	inactive	inactive	inactive	inactive	inactive	inactive				
O=C(NCCCN1CCN(CCCNC(=O)c2ccc3c(c2)OCO3)CC1)c1ccc2c(c1)OCO2	112% (active)	76% (active)	inactive	inactive	inactive	inactive	inactive	inactive	inactive		inactive		inactive	inactive	inactive	inactive	inactive	37.2% (active)		
CCCCC(c1nnnn1CC1CCCO1)N1CCN(c2nc3ccccc3s2)CC1 (stereo not given)	88% (active)		inactive	inactive	inactive	inactive	inactive	inactive	inactive	60.5% (active)	inactive		inactive	inactive	inactive	inactive		12.7% (active)	inactive	
Cc1ccc(C)c(S(=O)(=O)N2CCN(C(=O)CCc3nc4ccccc4c(=O)[nH]3)CC2)c1	153% (active)		inactive	inactive	inactive	inactive	inactive	inactive	inactive	39% (active)	inactive		inactive	inactive	inactive	inactive		25.2% (active)	inactive	
CN(C)CCCN(C(=O)c1ccc(S(=O)(=O)N(C)Cc2ccccc2)cc1)c1nc2cc3c(cc2s1)OCO3			inactive	inactive	inactive	inactive	inactive	inactive	inactive		inactive	inactive	inactive	inactive	inactive	inactive	inactive		inactive	inactive
Cc1nc(/N=C(\N)NC(=O)NC2CCCCC2)nc2ccccc12	99% (active)	66% (active)	inactive	inactive	inactive	inactive	inactive	inactive	inactive		inactive		inactive	inactive	inactive	inactive	inactive	36.2% (active)		
O=C(c1sc2ccccc2c1Cl)N(Cc1ccco1)C1CCS(=O)(=O)C1 (stereo not given)	198% (active)		inactive	inactive	inactive	inactive	inactive	inactive	inactive	57.5% (active)	inactive	inactive	inactive	inactive	inactive	inactive			inactive	
Cc1onc(-c2ccccc2)c1C(=O)NC(=S)NNC(=O)c1ccco1	142% (active)		inactive	inactive	inactive	inactive	inactive	inactive	inactive	30.5% (active)	inactive		inactive	inactive	inactive	inactive		51.5% (active)	inactive	
CCCN(CCC)CCCNc1ccc2nnc(-c3ccc(F)cc3)n2n1	92% (active)		inactive	inactive	inactive	inactive	inactive	inactive	inactive		inactive		inactive	inactive	inactive	inactive	inactive	41.2% (active)	inactive	
COc1ccc(C(CNC(=O)CN2C(=O)NC3(CCCC3)C2=O)N(C)C)cc1 (stereo not given)	121% (active)		inactive	inactive	inactive	inactive	inactive	inactive	inactive		inactive	inactive	inactive	inactive	inactive	inactive	inactive		inactive	
CN(C)C(CNC(=O)c1ccc2ccccc2n1)c1ccccc1 (stereo not given)	61% (active)		inactive	inactive	inactive	inactive	inactive	inactive	inactive	54% (active)	inactive	inactive	inactive	inactive	inactive	inactive			inactive	
CCCC(=O)NC(C)C(c1cccs1)N1CCN(c2ccccc2)CC1 (stereo not given)			inactive	inactive	inactive	inactive	inactive	inactive	inactive	38.5% (active)	inactive	inactive	inactive	inactive	inactive	inactive			inactive	inactive
O=C(COc1ccc(Br)cc1CNC1CCCC1)Nc1ccccc1	175% (active)		inactive	inactive	inactive	inactive	inactive	inactive	inactive	29.5% (active)	inactive	inactive	inactive	inactive	inactive	inactive			inactive	
COc1ccc(-c2cc(C#N)nc(N3CCNCC3)n2)cc1	176% (active)		inactive	inactive	inactive	inactive	inactive	inactive	inactive		inactive	inactive	inactive	inactive	inactive	inactive	inactive		inactive	
CCOC(=O)C1(CCc2ccccc2)CCN(Cc2c(O)cccc2OC)CC1	83% (active)		inactive	inactive	inactive	inactive	inactive	inactive	inactive	92.5% (active)	inactive	inactive	inactive	inactive	inactive	inactive			inactive	
